In the library only some 18% were active in any assay of this set; here they are far more common.
RORgamma inh – blocks mouse ROR gamma transcriptional activity; Drosophila S2 Gal4-RORgamma UAS-luciferase reporter, 20 h; Potency, µM (top dose mostly 53.6 µM), actives largely listed as inhibitors; 310,000 tested, 5.4% active; AID 2551; also: nearly all actives have a fitted effect of over 60% in size
Target sequence (P51450 whole entry, looked up, the tested form may be a part): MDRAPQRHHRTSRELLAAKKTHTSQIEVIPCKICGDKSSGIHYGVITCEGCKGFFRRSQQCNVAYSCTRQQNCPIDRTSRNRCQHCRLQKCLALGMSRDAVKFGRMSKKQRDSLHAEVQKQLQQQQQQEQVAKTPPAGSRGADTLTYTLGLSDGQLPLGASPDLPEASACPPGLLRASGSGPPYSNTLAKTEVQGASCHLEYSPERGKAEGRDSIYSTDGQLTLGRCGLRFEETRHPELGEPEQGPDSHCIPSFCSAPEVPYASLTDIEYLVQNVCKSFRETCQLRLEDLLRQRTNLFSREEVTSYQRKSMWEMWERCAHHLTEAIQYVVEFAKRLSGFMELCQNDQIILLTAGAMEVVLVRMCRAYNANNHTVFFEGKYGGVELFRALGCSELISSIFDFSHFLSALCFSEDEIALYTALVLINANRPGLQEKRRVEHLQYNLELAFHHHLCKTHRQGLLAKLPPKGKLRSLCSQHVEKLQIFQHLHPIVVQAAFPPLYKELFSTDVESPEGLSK
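Luciferase reporter read in Schneider cells carrying Gal4-RORγ (mouse) and UAS-Photinus luciferase; cells given compound 1 h before 700 uM copper sulfate induction, then incubated 20 h at ambient temperature.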
IL-1B inflam inh – inflammasome signaling inhibition, IL-1 beta readout | THP-1 LPS/ATP IL-1B secretion, AlphaLISA, 16 h; stronger effect = lower value | activity change, % at 57.5 µM | 360,000 tested, 4.7% active; in the data active = activity change below about -50%; inconclusive = mostly about -30% to -49%
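Secreted IL-1B measured by AlphaLISA bead assay after 16 h compound exposure of THP-1 cells; compounds (final up to 57.5 uM) added 1 h before LPS (250 ng/mL) and ATP (1.25 mM) stimulation; lower signal means less secretion.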
TDP1 cell CPT – DT40-hTDP1 cell growth loss with CPT; AID 686979; chicken DT40 Tdp1-/-;hTDP1 cells + 20 nM CPT, ATP luminescence, 48 h; 420,000 tested, 12% active; Potency, µM (highest dose often 46.2 µM), actives largely listed as inhibitors; also: nearly all actives have a fitted effect of over 55% in size
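Chicken DT40 Tdp1-/- cells stably complemented with human TDP1 were seeded at 400 cells/well in medium containing 20 nM camptothecin, exposed to pin-transferred compounds, and grown at 37 °C for at least 48 hr. Viability was read as ATP luminescence.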
TDP1 cell noCPT – qHTS for Inhibitors of human tyrosyl-DNA phosphodiesterase 1 (TDP1): qHTS in cells in absence of CPT | 420,000 tested, 15% active | DT40 Tdp1-/- hTDP1 cells, no CPT, ATP luminescence, 48 h | Potency, µM (titrated, usually from 46.2 µM), hits mostly inhibitors; also: nearly all actives have a fitted effect of over 55% in size
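DT40 Tdp1-/-;hTDP1 cells, no CPT (DMSO vehicle only), 400 cells/well; compounds pin-transferred; ≥48 hr, 37 °C; CellTiter-Glo 30 min RT dark, luminescence read.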
LDHA inh – LDHA (human) enzyme inhibition | P00338 | purified LDHA, NADH/diaphorase-resazurin fluorescence; stronger effect = lower value | activity change, % (values are at about 110 or 230 µM) | 480,000 tested, 0.15% active | AID 1347041; in the data active = activity change below about -30%; inconclusive = mostly about -25% to -30%
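Enzyme activity of human lactate dehydrogenase 5 (2 nM; 0.06 mM NADH, 0.2 mM pyruvate, 5 min, RT) is measured via a resazurin/diaphorase fluorescence readout of residual NADH.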
Gal4-VP16 FLuc – inhibits Gal4-VP16 luciferase reporter, ROR gamma counter-screen. AID 2546. Drosophila S2 Gal4-VP16 UAS-luciferase, luminescence, 20 h. Potency, µM (doses to about 53.6 µM), actives largely listed as inhibitors. 310,000 tested, 3.5% active;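 also: Gal4-VP16 expression switched on by copper sulfate through the metallothionein promoter; nearly all actives have a fitted effect of over 50% in size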
A number is an active result; - = inactive; ? = inconclusive; . = no result shown; [ ] = dose if it differs, or a comment. Unless noted, calls follow the shape of the dose curve; as a rule, active = well fitted curve in the direction sought with a large enough effect; inconclusive = small, poorly fitted or top-dose-only effect, or another doubt; inactive = no such curve, though single readings can be large; an effect the other way counts as inactive or inconclusive.

SMILES	RORgamma inh	IL-1B inflam inh	TDP1 cell CPT	TDP1 cell noCPT	LDHA inh	Gal4-VP16 FLuc
CS(=O)(=O)c1ccc2nc(NC(=O)CS(=O)(=O)c3ccc(Cl)cc3)sc2c1	.	.	-	?	-	.
COc1cccc(C(O)c2ncc(-c3ccccc3OC)[nH]2)c1 (stereo unspecified)	.	-	-	-	-	.
CSC(C)C(=O)Nc1ccc(Cl)c(Cl)c1 (stereo unspecified)	.	.	.	.	-	.
CC(=O)Nc1ccc(NC(=O)c2nc(S(=O)(=O)Cc3cccc(C)c3)ncc2Cl)cc1	6.31µM	-100.1	0.058µM	0.0461µM	-	5.01µM
CCOC(=O)C1CCCN(C(=O)Cn2nc3cc(C)nc(N4CCc5ccccc5C4)n3c2=O)C1 (stereo unspecified)	.	.	.	.	-	.
Cc1ccc(S(=O)(=O)NNC(=S)NCCc2ccccc2)cc1	11µM	-	-	-	-	?
CSC1=N/C(=C\c2ccc(Cl)cc2)C(=O)N1N(C)C	?	.	?	23µM	-	-
Cc1ccc(-c2nc(CNS(=O)(=O)c3ccc(Cl)cc3)c(C)o2)cc1	.	.	.	.	-	.
Cc1ccccc1-n1nc(C)c2c(C(=O)NN)cc(-c3ccncc3)nc21	-	-	-	-	-	-
S=C(Nc1ccccc1)N1CCCCC1	11.2µM	-	-	-	-	-
CC(Nc1ccc([N+](=O)[O-])cn1)c1ccc(Cl)c(Cl)c1 (stereo unspecified)	.	.	.	.	-	.
ClCC1=Nc2ccccc2Cc2ccccc21	.	.	-	?	-	.
CC(C)Cn1c(C(C)C)nc([N+](=O)[O-])c1S(=O)(=O)c1ccc(F)cc1	11.2µM	-89.2	2.31µM	3.26µM	-	?
COc1cc(OC)cc(C(=O)NC(=S)Nc2ccc3[nH]c(=O)[nH]c3c2)c1	-	-	-	-	-	-
O=c1c(S(=O)(=O)c2ccc(F)c(Cl)c2)c[nH]c2ccc(F)cc12	.	.	.	.	-	.
Cc1cc(C)c(NC(=S)NC(=O)c2ccc(-c3ccccc3)cc2)c(C)c1	4.5µM	-	?	21µM	-	5.6µM
Cc1cc(O)c(C(=O)/C=C/c2cccc([N+](=O)[O-])c2)c(=O)o1	-	-	?	?	-	-
O=C(Nn1c(-c2ccncc2)nc2ccccc2c1=O)c1ccc(Br)cc1	-	-	-	-	-	-
N#Cc1ccccc1OC[C@H](O)CNCCNC(=O)Nc1ccccc1	-	.	?	?	.	-
COc1ccc2cc(C3Nc4ccccc4C(=O)N3C3CC3)ccc2c1 (stereo unspecified)	.	.	.	.	-	.
O=C(c1cc2cc(Br)ccc2oc1=O)N1CCN(S(=O)(=O)c2ccccc2)CC1	.	.	.	.	-	.
COc1ccccc1NS(=O)(=O)c1ccc2oc(SCc3ccc(C#N)cc3)nc2c1	?	-	11.6µM	18.4µM	-	?
COc1cccc(N2CCN(C(=O)Nc3ccccc3Cl)CC2)c1	-	?	-	-	-	-
Cc1ccc(NC(=O)Nc2nc3c(s2)CCCCCC3)cc1C	.	.	13µM	13µM	-	.
CCOc1ccc(CNc2ccc(N3CCN(Cc4ccccc4)CC3)cc2)cc1	?	-	?	?	-	-
SMILES	RORgamma inh	IL-1B inflam inh	TDP1 cell CPT	TDP1 cell noCPT	LDHA inh	Gal4-VP16 FLuc
COc1cccc(N2CCN(C(=O)c3ccc(CS(=O)c4ccccc4C)o3)CC2)c1 (stereo unspecified)	-	-	0.517µM	0.581µM	-	-
CCCCNC(=S)N/N=C/c1cc(C)ccc1C	1.78µM	-	5.17µM	6.51µM	-	3.16µM
Cc1ccc(C(=O)NCCc2c[nH]c3ccc(Cl)cc23)cc1	.	.	.	.	-	.
Cn1nc(C(=O)Nc2nc3c(s2)CCC3)c2ccccc2c1=O	.	.	.	.	-	.
On1nnc2c1ccc1nnn(O)c12	.	.	.	.	-	.
COc1ccccc1CCn1c(=O)c(-c2ccccc2)nc2cncnc21	-	.	?	?	.	-
Cc1ccc(S(=O)(=O)C(CNC(=O)c2ccc(F)c(F)c2)c2ccco2)cc1 (stereo unspecified)	.	.	16.4µM	?	-	.
COc1cc2oc(=O)cc(-c3cccc(-c4ccc(C(C)=O)cc4)c3)c2c(OC)c1OC	-	.	.	.	.	-
CCN(CC(=O)Nc1c(F)cccc1F)C(=O)C1CCCN(C(=O)c2ccc(Cl)cc2)C1 (stereo unspecified)	10µM	-	-	-	-	11µM
Cc1ccc(CNC(=O)CSc2nc3c(sc4ccccc43)c(=O)n2CCCN2CCCC2)cc1	-	-90	23µM	?	-	-[10 µM]
Cc1occc1-c1nnc(SC(C)C(=O)NCc2cccs2)o1 (stereo unspecified)	.	.	.	.	-	.
COCCn1ccc2c(OCC(=O)Nc3cccc(C)c3C)cccc2c1=O	.	.	.	.	-	.
Cc1ccc(NC(=S)N2CCCC2)cc1Cl	15.8µM	-	-	-	-	?
COc1ccc(O)c(/C=N/NC(=O)CSc2nnc(C)n2-c2ccccc2)c1	7.94µM	-	16.4µM	18.4µM	-	-
CC1=Cc2ccccc2C(C#N)N1C(=O)c1ccccc1 (stereo unspecified)	?	-	21µM	18µM	-	13µM
O=C(Nc1ncccn1)c1cc([N+](=O)[O-])cc([N+](=O)[O-])c1	-	-	-	-	-	-
Cc1c(-c2ccccc2)c(P(=O)(N2CCOCC2)N2CCOCC2)c2ccccn12	-	-	26µM	?	-	-
CC(=O)c1c(C)[nH]c(C(=O)OCC(=O)c2c(N)n(CC(C)C)c(=O)n(C)c2=O)c1C	.	-	?	23µM	-	.
CCOc1ccc(-n2c(C)cc(/C=N/N(C)C)c2C)cc1	-	-	9.2µM	7.31µM	-	-
CC(C)[C@@H](COc1ccccc1)N1CCN(Cc2ccccc2)CCC1=O	-	-	11µM	?	-	-
O=c1cc(CN2CCN(c3ccccc3F)CC2)c2cc(O)ccc2o1	.	.	.	.	-	.
CC(/C=N/NC(=O)CSc1nnc(SCc2ccccc2)s1)=C\c1ccco1	-	-	-	-	-	?
COc1cccc(NC(=O)[C@@H](NC(=O)N2CCn3c2nc2ccccc23)C(C)C)c1	-	-	-	13µM	-	-
Cc1cc(C)c(S(=O)(=O)NCc2ccncc2)c(C)c1	?	-	7.3µM	7.3µM	-	8.9µM
O=C1C2=C(S[C@@H]3O[C@H](CO)[C@@H](O)[C@H](O)[C@H]3O2)C(=O)c2ccccc21	-	.	0.65µM	0.65µM	.	-
CCC(=O)N1CCc2cc(CNC(=O)Nc3cc(C)ccc3C)ccc21	.	.	-	-	-	.
CC(C)[C@H](NC(=O)c1ccc(C(C)(C)C)cc1)C(=O)Nc1nnc(C2CC2)s1	-	-	23µM	?	-	-
COc1ccc(-c2c(C)c3ccc(OC(C)=O)c(C)c3oc2=O)cc1	.	.	.	.	-	.
COc1cc(OC)cc(C(=O)NNC(=O)c2ccc3ccccc3n2)c1	.	-	5.2µM	5.2µM	-	.

Bioassay records as filed in PubChem.
